An excerpt weighted towards active compounds, which were near 3.2% of everything screened.
CDK5 inh – blocks human CDK5/p35 kinase activity | AID 488839 | Q00535+Q15078 | Recombinant CDK5/p35, ADP-Glo luminescence, 60 min | 0.01% of 330,000 active | inhibition, % at 10 µM;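 active = highest replicate inhibition of at least 50% and at least 75% of replicates reaching 50%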
Dyrk1A ADPGlo – blocks rat Dyrk1A kinase activity; 0.43% of 310,000 active; Q63470; inhibition, % at 12.5 µM; AID 504441; ADP-Glo luminescence, NFATc1 peptide; in the data active = inhibition above about 50%
Rtt109 HAT inh – C. albicans Rtt109 histone acetyltransferase inhibition; Q5AAJ8; purified Rtt109/Vps75, ThioGlo CoA-SH fluorescence, 4 h; inhibition, % at 34.9 µM; 0.16% of 330,000 active; AID 540336;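 active = inhibition of at least 50% in every replicate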
esBAF inh – inhibitors of esBAF chromatin remodeling in mouse ES cells; AID 602393; 2% of 350,000 active; reporter increase, % at 12.5 µM; Bmi1-luciferase knock-in reporter, 24 h; 100% = twice the neutral-well signal; in the data active = activation above about 40%;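 also: a rise in the Bmi1 reporter signal indicates esBAF inhibition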
dFosB activator – enhances mouse delta FosB homodimer DNA binding; P13346; purified delta FosB, TAMRA-CDK5 oligo fluorescence polarization; percent of positive-control signal above neutral wells; activation, % at 25 µM; 0.99% of 340,000 active; AID 493131;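 active = mean activation above about 17%, with every replicate also reaching it, limit read from the data, passing the limit was not always enough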
Target sequence (P13346 whole entry, looked up): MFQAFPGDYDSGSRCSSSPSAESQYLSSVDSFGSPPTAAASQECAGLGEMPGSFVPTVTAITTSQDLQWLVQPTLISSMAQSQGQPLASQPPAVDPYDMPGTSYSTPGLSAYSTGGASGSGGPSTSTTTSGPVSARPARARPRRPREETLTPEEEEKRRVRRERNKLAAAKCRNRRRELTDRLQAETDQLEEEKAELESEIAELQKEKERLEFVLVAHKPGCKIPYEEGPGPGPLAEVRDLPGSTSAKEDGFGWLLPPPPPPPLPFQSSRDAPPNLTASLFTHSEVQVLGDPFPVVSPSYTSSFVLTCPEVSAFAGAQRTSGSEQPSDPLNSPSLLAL
SMARCA2 activ – SMARCA2 function activation, primary screen; MG213 cells, MMTV-luciferase reporter, dexamethasone, overnight; activation, % at 9.1 µM; 1% of 370,000 active; AID 652017; in the data active = activation above about 7.8%
Hits are given with their value.

Screening COc1ccccc1OCCCOc1ccc(C)cc1Br returned CDK5 inh inactive, Dyrk1A ADPGlo inactive, Rtt109 HAT inh inactive, dFosB activator inactive and SMARCA2 activ inactive.
`C[C@@H]1CN([C@@H](C)CO)C(=O)c2cc(C3=CCCCC3)cnc2O[C@H]1CN(C)Cc1ccccc1F` gave esBAF inh inactive.
Screening O=C(Nc1cccc(-c2cn3cccnc3n2)c1)c1ccco1 returned CDK5 inh inactive, Dyrk1A ADPGlo inactive, Rtt109 HAT inh inactive, esBAF inh inactive and dFosB activator inactive.
Screening COc1cc2c3nnc(-c4ccc(F)cc4)c-3cn(Cc3ccccc3F)c2cc1OC returned CDK5 inh inactive, Dyrk1A ADPGlo inactive, Rtt109 HAT inh inactive, dFosB activator inactive and SMARCA2 activ inactive.
Screening C[C@@H]1CN([C@H](C)CO)C(=O)c2cc(NS(=O)(=O)c3ccc(Cl)cc3)ccc2O[C@@H]1CN(C)S(=O)(=O)c1cn(C)cn1 returned esBAF inh inactive.
For COc1ccc(NC(=O)Nc2nccs2)cc1 the results were CDK5 inh inactive, Dyrk1A ADPGlo inactive, Rtt109 HAT inh inactive, esBAF inh inactive, dFosB activator inactive and SMARCA2 activ inactive.
Screening c1ccc(CN2CCN(Cc3nnc(-c4ccccc4)o3)CC2)cc1 returned CDK5 inh inactive, Rtt109 HAT inh inactive, dFosB activator inactive and SMARCA2 activ 7.9.
Screening N#Cc1ccc(CO/N=C/c2ccccc2)cc1 returned CDK5 inh inactive, Dyrk1A ADPGlo inactive, Rtt109 HAT inh inactive, esBAF inh inactive, dFosB activator inactive and SMARCA2 activ inactive.
Screening COc1ccc(N/C=C/C(=O)c2ccc(C)cc2)c([N+](=O)[O-])c1 returned CDK5 inh inactive, Dyrk1A ADPGlo inactive, Rtt109 HAT inh inactive, esBAF inh inactive, dFosB activator inactive and SMARCA2 activ inactive.
`COc1ccc(S(=O)(=O)N[C@@H]2CC[C@H](CCNC(=O)CN3CCOCC3)O[C@@H]2CO)cc1` gave esBAF inh inactive.
For CCC1CCCCN1S(=O)(=O)c1ccc(C(=O)N(CCCN(C)C)c2nc3cc4c(cc3s2)OCO4)cc1 (stereo unspecified) the results were CDK5 inh inactive, Dyrk1A ADPGlo inactive, Rtt109 HAT inh inconclusive, esBAF inh inactive, dFosB activator 24 and SMARCA2 activ inactive.
COC(=O)c1cc(OC)c(OC)cc1NC(=O)c1ccc(OC)c(OC)c1 was read as CDK5 inh inactive, Dyrk1A ADPGlo inactive, Rtt109 HAT inh inactive, esBAF inh inactive, dFosB activator 19 and SMARCA2 activ inactive.
`CN(C)c1ccc(N=Nc2ccccc2C(=O)OCC(=O)N2CCCC2)cc1` gave CDK5 inh inactive, Dyrk1A ADPGlo inactive, Rtt109 HAT inh inconclusive, dFosB activator inactive and SMARCA2 activ inactive.
COc1ccc(OC)c(C2CC(=O)N3CN(c4ccc(C)c(Cl)c4)CSC3=C2C#N)c1 (stereo unspecified) was read as CDK5 inh inactive, Dyrk1A ADPGlo inactive, Rtt109 HAT inh 91, esBAF inh inactive, dFosB activator inactive and SMARCA2 activ inactive.
Screening COC(=O)c1sc(NC(=O)c2oc3ccccc3c2C)nc1C returned CDK5 inh inactive, Dyrk1A ADPGlo inactive, Rtt109 HAT inh inactive, esBAF inh 60, dFosB activator inactive and SMARCA2 activ inactive.
`Cc1nc2nc(C)n(CCN3CCOCC3)c(=O)c2c(-c2cccc([N+](=O)[O-])c2)c1C(=O)CCCCCCCCCCN1CCC(c2ccccc2)(c2ccccc2)CC1` gave CDK5 inh inactive, Dyrk1A ADPGlo inactive, Rtt109 HAT inh inactive, dFosB activator 37 and SMARCA2 activ inactive.
For O=C(Nc1ccc(Oc2cccnc2)cc1)C1CCN(Cc2cc(Cl)ccc2O)CC1 the results were CDK5 inh inactive, Dyrk1A ADPGlo inactive, Rtt109 HAT inh 59, esBAF inh inactive, dFosB activator inactive and SMARCA2 activ inactive.
For COc1ccc(/C(C)=N/Nc2nccnc2Cl)cc1 the results were CDK5 inh inactive, Rtt109 HAT inh inactive, esBAF inh 46, dFosB activator inactive and SMARCA2 activ 7.9.
Cc1ccc(S(=O)(=O)N[C@H]2CC[C@@H](CCNC(=O)c3ccc4c(c3)OCO4)O[C@@H]2CO)cc1 was read as esBAF inh inactive.
CCCSc1nnc(NC(=O)Nc2ccccc2OC)s1 was read as CDK5 inh inactive, Rtt109 HAT inh inactive, esBAF inh 47, dFosB activator inactive and SMARCA2 activ inactive.
Screening Cn1c(SCC(=O)NC2CCCCC2)nnc1-c1cccnc1 returned CDK5 inh inactive, Dyrk1A ADPGlo inactive, Rtt109 HAT inh 54, esBAF inh inactive, dFosB activator inactive and SMARCA2 activ inactive.
CC(C)NC(=O)N(C)C[C@H]1Oc2ccc(NS(=O)(=O)c3cn(C)cn3)cc2CC(=O)N([C@@H](C)CO)C[C@@H]1C was read as esBAF inh inactive.
`Cc1ccccc1-c1ccc([C@H]2[C@@H](CO)N3CCCCN(S(C)(=O)=O)C[C@H]23)cc1` gave esBAF inh inactive.
For COc1cccc(NC(=O)N(C)C[C@H]2Oc3ncc(/C=C/c4ccccc4)cc3C(=O)N([C@@H](C)CO)C[C@H]2C)c1 the results were esBAF inh inactive.
COc1cccc(C(=O)Nc2cccc(SC)c2)c1 was read as CDK5 inh inactive, Dyrk1A ADPGlo inactive, Rtt109 HAT inh inactive, esBAF inh 60, dFosB activator inactive and SMARCA2 activ inactive.
Screening CCOc1ccc(NC(=O)c2cc(Cl)nc3ccccc23)cc1 returned CDK5 inh inactive, Dyrk1A ADPGlo inactive, Rtt109 HAT inh inactive, dFosB activator inactive and SMARCA2 activ inactive.
For COc1ccc2nc(N(CCN(C)C)C(=O)c3ccc4ccccc4c3)sc2c1 the results were CDK5 inh inactive, Dyrk1A ADPGlo inactive, Rtt109 HAT inh inactive, esBAF inh inactive, dFosB activator inactive and SMARCA2 activ inactive.
COc1ccc(-c2ccc(C(=O)Nc3ccccc3)c3occc23)c(C)c1 was read as esBAF inh 86 and SMARCA2 activ inactive.
Screening CCCCN1/C(=C/c2ccc3ccccc3[n+]2CC)Sc2ccccc21 returned CDK5 inh inactive, Dyrk1A ADPGlo inactive, Rtt109 HAT inh inactive and dFosB activator 27.
Screening O=C(O)c1ccc(COc2ccc(/C=N/NC(=O)c3cccs3)cc2)cc1 returned CDK5 inh inactive, Dyrk1A ADPGlo inactive, Rtt109 HAT inh inactive, esBAF inh inactive and dFosB activator inactive.
O=C(O)/C=C/C(=O)NNC(=O)c1ccc(Cl)cc1Cl was read as CDK5 inh inactive, Dyrk1A ADPGlo inactive, Rtt109 HAT inh inactive, dFosB activator inactive and SMARCA2 activ inactive.
Cc1ccc2nc3ccc(N4CCCCCCC4)nn3c(=O)c2c1 was read as CDK5 inh inactive, Dyrk1A ADPGlo inactive, Rtt109 HAT inh inactive, esBAF inh 60, dFosB activator inactive and SMARCA2 activ inactive.
